From ChEMBL document CHEMBL3988442, “University of Dundee, Small-Polar-MMV Screening Library” (2021)
The whole screen tested about 85,000 compounds, of which about 440 (0.52%) showed an effect of 50% or more. The sample holds strong results, similar compounds and a random draw of the others, so the mix is not that of the screen.

Experiment: In vitro enzyme assay to detect hydrolysis of chlorophenol red-beta-D-[…] directly proportional to the number of Toxoplasma stably expressing beta-galactosidase
Type: functional, organism-based, Toxoplasma gondii
Set-up: scale not given: in the data most compounds retested in dose-response had high values

Compound	Percent Effect (50 µM)	Percent Effect (10 µM)
Cc1noc(NC(=O)c2ccc(F)cc2)n1	–	-4.949%
CN(CC(C)(CO)CO)C(=O)Nc1cc(F)cc(F)c1	–	14.95%
Cl.c1csc(-c2noc(C3CNC3)n2)c1	–	42.66%
CS(=O)(=O)N[C@H]1CN(c2ccncc2F)C[C@@H]1C1CC1	3.462%	–
O=C(c1cc(C2CC2)n[nH]1)N1CCCC(O)(CO)CC1 (configuration not stated)	4.237%	–
COc1ccc(C)cc1NC(=O)Cn1ccnc1	17.12%	–
CC(C)(C)Nc1nc(-c2cccnc2)c(-c2ccnc(NCCO)n2)s1	–	85.15%
Cc1nn(C)cc1-c1cc(C(F)(F)F)nc(NC2CCCCC2)n1	–	1.393%
Cc1cc(F)cc(NC(=O)NC[C@@H]2CCCN2)c1	21.68%	–
CCNC(C)(C)C(=O)N(C)Cc1ccc(OC)c(F)c1	94.51%	–
Cn1cncc1C(N)CO (configuration not stated)	-9.765%	–
C[C@@H]1CNC[C@H]1C(N)=O	-3.858%	–
CC(NC(=O)c1ccc(Cl)cc1)c1nnc(SCC(N)=O)n1C (configuration not stated)	–	10.17%
O=C1c2ccc(F)cc2C(=O)N1Cc1ccno1	5.807%	–
CC(=O)c1c[nH]c(C(=O)NCc2cccnc2)c1	0.2894%	–
COCc1nc(C2CCN(S(C)(=O)=O)C2)no1 (configuration not stated)	-61%	–
CCn1ncnc1C(C)NC(=O)c1cc(Cl)ccc1F (configuration not stated)	1.166%	–
O=C1NCCOc2ccc(Br)cc21	-18.86%	–
Cc1c(S(=O)(=O)N2CCOCC2)cc2c(C)cc(=O)n3c2c1CCC3	–	70.37%
CC(NS(C)(=O)=O)C(=O)NCCCc1ccncc1 (configuration not stated)	0.4518%	–
COCCNc1nnc(-c2ccccn2)s1	–	14.66%
OC1CCN(c2ccnc(NCCc3ccccc3Cl)n2)C1 (configuration not stated)	–	73.82%
OCc1nncn1-c1ccccc1	12.09%	–
CCOC(=O)C1(Cc2ccccc2-c2ccccc2OC)CCNCC1.Cl	–	44.64%

Compound	Percent Effect (50 µM)	Percent Effect (10 µM)
CNC(=O)[C@@H]1CCCN1	-5.087%	–
CC(O)CN(CCN)C(=O)OC(C)(C)C (configuration not stated)	-7.411%	–
CCc1nc(NCc2ccccn2)c2c(n1)c(C)nn2C	–	20.03%
CCOc1cccc(NC(=O)NCCN(C)C)n1	-13.49%	–
CCn1cc(CN(C)S(=O)(=O)c2ccc(Cl)cc2)cn1	–	4.304%
c1cnc(-c2nn3c(CN4CCCCCC4)nnc3s2)cn1	–	65.52%
Cc1cc(C(=O)O)cc(S(=O)(=O)Nc2ccc3c(c2)OCCO3)c1C	–	-2.504%
CC(N)c1ccc(N2CCCCC2=O)cc1 (configuration not stated)	3.622%	–
Cc1ccc(CNC(=O)C2CCCCC(=O)N2)o1 (configuration not stated)	50.04%	–
CCOCCSc1nnnn1CC1CCCO1 (configuration not stated)	4.057%	–
COCCCOC1CN(C(=O)c2cc(F)ccc2C)C1	0.2477%	–
NC(=O)c1ccc(CNC2CC2)c(F)c1	-8.127%	–
CCn1cc(S(=O)(=O)N2CCNCC2)c(C)n1	-15.85%	–
Cc1nc(C2(NCc3c(C)nn(C)c3N3CCOCC3)CCC2)no1	–	56.3%
CC1(c2ccccc2)CCCN(Cc2cncn2C2CCCC2)C1 (configuration not stated)	–	64.76%
CCC(N)C(=O)N1CCN(c2ccncc2Cl)CC1 (configuration not stated)	0.3763%	–
COc1ccc(NC(=O)CN)cc1Cl	1.653%	–
CCc1ccc(C(=O)N2CCN(CCS(C)(=O)=O)CC2)o1	–	-13.13%
CCn1ccnc1C1CCN(CC(=O)N(C)C)CC1	16.85%	–
CC(C)(CC1CCCNC1)C(N)=O (configuration not stated)	7.36%	–
Cc1cc(NC(=O)COC(=O)c2cccc(F)c2)[nH]n1	3.257%	–
COc1ccc(C2CCCN2c2nnc(C)s2)c(OC)c1 (configuration not stated)	–	0.194%
Cc1ncc(CN2CCOC(c3ccc(-c4ccccc4F)cn3)C2)s1 (configuration not stated)	–	56.75%
NC(=O)C[C@H](N)c1ccccc1	8.251%	–

Compound	Percent Effect (50 µM)	Percent Effect (10 µM)
COc1cccc(-c2cccc(N3CCC(N[C@@H]4CCOC4)CC3)c2)c1	–	25.91%
CCN1CC2(CC1=O)CN(Cc1cccs1)CCN(C(=O)C(C)C)C2 (configuration not stated)	–	-4.777%
CCCC(=O)N1CCC(O)(Cn2c(CC)nc3ccccc3c2=O)CC1.Cl	–	-0.06406%
CN(CCC#N)CC1CCN(CCO)CC1	-6.076%	–
CC(NC(=O)NCCCN1CCCC1=O)c1nncn1C (configuration not stated)	–	85.8%
Cc1cc(C(=O)Nc2ccc(OCC(N)=O)cc2)on1	12.73%	–
Cc1nn(C)c2c(NCc3cccnc3)nc(C(C)C)nc12	–	25.8%
Cc1ncc(CN2CCOC(c3ccc(-c4cnn(C)c4)cn3)C2)s1 (configuration not stated)	–	-14.87%
O=C(CSc1nnc(-c2ccccc2F)o1)NC1CC1	-13.11%	–
CC(C)NC(=O)C1CN(C(=O)Cc2ccccc2)CC12CCOCC2 (configuration not stated)	–	0.09588%
Cc1oc(C(C)C)cc1C(=O)N1CCN(c2cnn(C)c(=O)c2)CC1	–	15.5%
Nc1c[nH]nc1-c1ccccn1	64.31%	–
CS(=O)(=O)Nc1nn(Cc2ccc(F)cc2)cc1Br	–	62.42%
Cc1nc2cc(C3CCN(Cc4cccc(F)c4F)C3)nn2c(O)c1C.O=C(O)CC(O)(CC(=O)O)C(=O)O (configuration not stated)	–	49.65%
CN(CCC(N)=O)Cc1ccc(Cl)s1	-3.537%	–
CC(C)c1cc(NC(=O)c2ccc(C(=O)NC(C)(C)C)cc2)[nH]n1	–	9.105%
O=C(CNC1(CO)CCOCC1)Nc1cccc(F)c1	-18.29%	–
CC1(C)CCN(C(=O)Nc2ccsc2)CCS1(=O)=O	14.26%	–
CCc1nc(Nc2cccc(C(=O)NC)c2)c2c(n1)c(C)nn2CC	–	63.37%
CNC(=O)NC(=O)CCN1CCCC(C)C1 (configuration not stated)	60.28%	–
COCCCC1CCNCC1	4.614%	–
COCCCOc1cc(C)ccc1CN	-20.96%	–
CN(C)c1ccc(NC(=O)CCc2cccnc2)cn1	-6.854%	–
CC(C)Cn1cc(NC(=O)N2CCC(O)C2)cn1 (configuration not stated)	99.23%	–

Compound	Percent Effect (50 µM)	Percent Effect (10 µM)
COc1ccc(C2CCCN2c2cnccn2)c(OC)c1 (configuration not stated)	–	-3.299%
CN1CCCCC1CCC(=O)NCCc1ccncc1 (configuration not stated)	15.39%	–
CC(C)C(=O)Nc1cccc(CN)c1	-3.402%	–
NC1CSc2ccccc21 (configuration not stated)	16.15%	–
CC(=O)c1cccc(OCC(=O)Nc2cc(C)on2)c1	98.67%	–
COc1c(CNC2(c3noc(C)n3)CCC2)c(C(C)C)nn1C.Cl	–	11.38%
CCn1nc(C)c(NC(=O)c2cc(NC(=O)C(C)C)n(C)n2)c1C	–	1.116%
CN(C)C1CCN(C(=O)CN(C)S(C)(=O)=O)CC1	-9.436%	–
CNCC1CCS(=O)(=O)C1 (configuration not stated)	7.416%	–
CSCCCNC(=O)Nc1ncnn1C	-6.612%	–
NC(=O)CC1CCCCN1c1ccc(C(F)(F)F)cn1 (configuration not stated)	-10.18%	–
CCS(=O)(=O)Nc1ccccc1F	6.561%	–
CCCc1nc(N2CCCC(C)C2)c2c(n1)c(C)nn2CC (configuration not stated)	–	19%
Cc1ccc(C)c(-c2[nH]c3ccccc3c2C(=O)O)c1	–	7.079%
COc1c(C(=O)NCc2cccnc2)nnn1Cc1ccc(C)cc1	–	3.825%
O=C1NCCN(C(=O)c2ccc(Br)o2)C1c1cccs1 (configuration not stated)	99.65%	–
CCN1CCC(CNC(=O)c2nc(C)c[nH]2)CC1	-1.833%	–
CCCc1ccc(CN2CCC(NC(C)=O)C2)o1 (configuration not stated)	2.217%	–
COc1ccc(C(=O)NCc2cnn(C)c2C)o1	-4.523%	–
O=S(=O)(c1ccc2c(c1)OCCO2)N1CCCNCC1	3.594%	–
Cc1[nH]c2ccccc2c1-c1ccnc(N[C@@H](C)CO)n1	–	58.12%
Cc1nc2c(c(NCCc3nc4c(s3)CCCC4)n1)CCNCC2	–	-0.699%
CN(Cc1noc(C2CC2)n1)C1CCN(Cc2ccc(F)c(F)c2)C1 (configuration not stated)	–	1.098%
CC(=O)NCc1cccc(OCc2ccccn2)c1	53.39%	–

Compound	Percent Effect (50 µM)	Percent Effect (10 µM)
COc1ccccc1C1(CNc2snc(Cl)c2C#N)CCOCC1	–	-0.2674%
Cc1[nH]c2ccccc2c1-c1ccnc(NCCN2CCOCC2)n1	–	-5.812%
Cn1ccnc1SCC(=O)Nc1cccnc1	-23.51%	–
CCNc1cccc(OC)c1	-5.589%	–
COC[C@@H]1CCC[C@@]12CN(Cc1ccco1)CCO2.O=C(O)C(F)(F)F	–	-11.03%
CC(C)CC(=O)N1CC[C@H]2N(C)CC[C@@]2(C(=O)Nc2ccccc2)CC1.O=C(O)C(F)(F)F	–	95.11%
CCN1CCc2nc(NC(=O)c3ccncc3)sc2C1	61.16%	–
NC(=O)COc1ccc(CNCCn2cccn2)cc1	11.26%	–
O=C(NCCO)Nc1nc2ccccc2s1	9.255%	–
Cc1nc([C@H]2CCCN2)cs1	52.58%	–
CC(NC(=O)c1ccncc1F)C(C)(C)CN(C)C (configuration not stated)	-0.7264%	–
CC(C)c1cc(NC(=O)c2ccc([S+]([O-])C(C)C)cc2)[nH]n1 (configuration not stated)	–	54.78%
O=C(N[C@H]1CCCNC1)c1ccc(F)cc1F	-5.906%	–
Cc1ccc(NC(=O)CN2CCNCC2)c(C)c1	-5.303%	–
OCC1(O)CCN(Cc2cc3ccccc3s2)C1 (configuration not stated)	15.65%	–
CN1C(=O)c2ccc(C(=O)N(Cc3cnn(C)c3)C3CC3)cc2C1=O	–	-5.009%
O=C1CNCN1Cc1ccccc1	2.533%	–
CN(Cc1ccco1)C(=O)Nc1ccc(N(C)C)nc1	24.04%	–
Cn1nccc1NC(=O)N1CCOCC1C1CC1 (configuration not stated)	-2.135%	–
COC[C@@H]1CCC[C@@]12CN(Cc1ccc(C)s1)CCO2.O=C(O)C(F)(F)F	–	74.98%
COc1ccc(OC)c(NC(=O)N2CC(C)(OC)C2)c1	3.541%	–
